RORg inh = ROR gamma (mouse) transcription inhibition | Potency, µM (series often up to 53.6 µM), without a hit: at the top dose activity change, negative = inhibition, usual class: inhibitors | Drosophila S2 Gal4-RORgamma UAS-luciferase reporter, 20 h | hit rate 5.4% among 310,000 | P51450 | AID 2551; further: potency means the concentration at half of the fitted maximal effect; nearly all actives have a fitted effect of over 60% in size
Target sequence (P51450 whole entry, looked up, the tested form may be a part): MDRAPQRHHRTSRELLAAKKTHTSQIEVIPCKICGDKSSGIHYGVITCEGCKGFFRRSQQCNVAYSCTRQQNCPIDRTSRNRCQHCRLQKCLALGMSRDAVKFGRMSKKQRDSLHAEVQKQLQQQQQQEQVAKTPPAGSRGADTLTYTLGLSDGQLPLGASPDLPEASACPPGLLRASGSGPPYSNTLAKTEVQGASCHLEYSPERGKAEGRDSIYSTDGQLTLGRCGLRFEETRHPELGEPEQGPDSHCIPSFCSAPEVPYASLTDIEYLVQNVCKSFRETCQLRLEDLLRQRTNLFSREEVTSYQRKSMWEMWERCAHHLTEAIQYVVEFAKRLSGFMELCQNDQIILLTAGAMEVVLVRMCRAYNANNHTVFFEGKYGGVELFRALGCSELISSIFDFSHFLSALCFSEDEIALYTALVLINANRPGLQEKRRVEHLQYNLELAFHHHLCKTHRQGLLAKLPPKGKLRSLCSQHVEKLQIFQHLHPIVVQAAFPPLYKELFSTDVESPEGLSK
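Luciferase reporter read in Schneider cells carrying Gal4-RORγ (mouse) and UAS-Photinus luciferase; cells given compound 1 h before 700 uM copper sulfate induction, then incubated 20 h at ambient temperature.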
VP16 counter = inhibits Gal4-VP16 luciferase reporter, ROR gamma counter-screen. AID 2546. hit rate 3.5% among 310,000. Drosophila S2 Gal4-VP16 UAS-luciferase, luminescence, 20 h. Potency, µM (doses to about 53.6 µM), for inactives: at the highest dose activity, negative = inhibition, hits mostly inhibitors;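 further: Gal4-VP16 expression switched on by copper sulfate through the metallothionein promoter; potency means the concentration at half of the fitted maximal effect; nearly all actives have a fitted effect of over 50% in size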
TDP1 cell CPT = DT40-hTDP1 cell growth loss with CPT; chicken DT40 Tdp1-/-;hTDP1 cells + 20 nM CPT, ATP luminescence, 48 h; Potency, µM (doses to about 46.2 µM), without a hit: top-dose activity change, negative = growth inhibition, usual class: inhibitors; hit rate 12% among 420,000; AID 686979; further: potency means the concentration at half of the fitted maximal effect; nearly all actives have a fitted effect of over 55% in size
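Chicken DT40 Tdp1-/- cells stably complemented with human TDP1 were seeded at 400 cells/well in medium containing 20 nM camptothecin, exposed to pin-transferred compounds, and grown at 37 °C for at least 48 hr. Viability was read as ATP luminescence.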
IL-1B inflam inh = inhibitors of inflammasome signaling (IL-1 beta secretion). THP-1 LPS/ATP IL-1B secretion, AlphaLISA, 16 h; stronger effect = lower value. activity change, % at 57.5 µM. hit rate 4.7% among 360,000; in the data active means activity change below about -50%; inconclusive means mostly about -30% to -49%
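THP-1 cells pretreated 1 hr with compounds (up to 57.5 uM final), then stimulated with LPS (250 ng/mL final) plus ATP (1.25 mM final); secreted IL-1B measured by AlphaLISA after 16 hr, decreased signal indicating inhibition.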
DT40 TDP1 no CPT = qHTS for Inhibitors of human tyrosyl-DNA phosphodiesterase 1 (TDP1): qHTS in cells in absence of CPT; DT40 Tdp1-/- hTDP1 cells, no CPT, ATP luminescence, 48 h; Potency, µM (highest dose often 46.2 µM), for the others: at the highest dose activity change, negative = growth inhibition, usual class: inhibitors; hit rate 15% among 420,000; further: potency means the concentration at half of the fitted maximal effect; nearly all actives have a fitted effect of over 55% in size
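Luminescent ATP content (CellTiter-Glo) served as the growth readout. Knockout chicken DT40 cells expressing human TDP1 were exposed to compounds without camptothecin for a minimum 48 hr at 37 °C.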
ELG1 repair inh = blocks ELG1-dependent DNA repair in HEK293T cells; hit rate 2.3% among 330,000; Potency, µM (series often up to 46.1 µM), for the others: at the top dose activity change, negative = inhibition, actives largely listed as inhibitors; AID 504467; HEK293T ELG1-luciferase reporter, luminescence, 16 h; DNA damage induced by 5-fluorouridine; further: potency means the concentration at half of the fitted maximal effect; nearly all actives have a fitted effect of over 55% in size
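5-Fluorouridine DNA damage + compound/DMSO, 2,000 cells/well, 16 h, 37 °C/5% CO2. ONE-Glo, 30 min RT, luminescence. Readout = decrease in reporter signal.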
Numbers without * were called inactive; u = inconclusive; x = no result given; [ ] = remark or other dose. Sampled rows, rich in hits. Any-hit rate of the full collection: about 21%. Unless noted, the call rests on the fitted dose curve; in most records, active means well fitted curve in the direction sought with a large enough effect; inconclusive means small, poorly fitted or top-dose-only effect, or another doubt; inactive means no such curve, though single readings can be large; an effect the other way counts as inactive or inconclusive. On the % scale 0 is the no-effect control and ±100 the full control effect.

SMILES	RORg inh	VP16 counter	TDP1 cell CPT	IL-1B inflam inh	DT40 TDP1 no CPT	ELG1 repair inh
CCc1nnc2c(N3CCN(c4cccc(C(F)(F)F)c4)CC3)nc3ccccc3n12	x	x	20.6µM*	x	20.6µM*	x
Cc1cccc(NC(=O)CSc2nc(=O)n(Cc3ccccn3)c3c2CCC3)c1C	x	x	4.4%	x	-14.6%	x
O=C(Cn1c(-c2cccs2)cc2ccccc21)NCCCN1CCN(c2cccc(Cl)c2)CC1	x	x	u	x	16.4µM*	x
COc1ccccc1N1CCN(c2nc3ccc(C)cc3nc2-n2nc(C)cc2C)CC1	x	x	23.1µM*	x	20.6µM*	x
COc1cccc(CN(C)C(=O)/C=C/c2ccc(S(=O)(=O)N3CCCCCC3)cc2)c1	41.7%	-10.9%	u	-57.5*	u	u
O=C(CSCc1cnn(-c2ccccc2)c1-n1cccc1)NCCN1CCOCC1	1.2%	10.7%	-14.4%	-1.1	-23.7%	-2.3%
Cc1cc(C2=CC(=O)C[C@H](c3ccc4c(c3)OCO4)C2)ccc1F	x	x	-18.4%	-51.0*	-27.9%	u
CCN1CCN(c2ccc(NC(=O)c3ccc4c(c3)[nH]c(=O)n4Cc3ccc(F)cc3)cc2)CC1	22.9%	-7.0%	18.4µM*	29.2	29.1µM*	-1.9%
Cc1sc2ncnc(N3CCN(c4ncccn4)CC3)c2c1C	-23.3%	-1.7%	23.1µM*	u	u	-9.9%
COc1ccc(N(CC(=O)Nc2ccccc2C(N)=O)S(=O)(=O)c2ccc(C)c([N+](=O)[O-])c2)cc1	-1.8%	1.0%[10 µM]	u	u	23.1µM*	u
c1cncc(CNc2ncncc2-c2ccoc2)c1	-10.7%	-0.8%	u	x	-23.1%	x
O=C(N/N=C/c1ccc(-c2ccccc2[N+](=O)[O-])o1)c1cncc(Br)c1	6.31µM*	5.01µM*	u	u	u	u
CCN(Cc1ccccc1)C(=O)COc1cc(=O)n(CC)c2ccccc12	8.3%	-7.3%	u	-4.9	20.6µM*	14.9%
CC(C)C[C@H](NC(=O)[C@H](Cc1ccccc1)NC(=O)[C@H](Cc1ccccc1)NC(=O)[C@@H](N)CO)C(=O)N[C@@H](CCCN=C(N)N)C(=O)N[C@@H](CC(N)=O)C(=O)O	11.5%	2.2%	x	x	x	x
CC1(C(=O)NS(=O)(=O)c2cccc(Cl)c2)CCN1C(=O)C1(c2ccccc2)CC1 (stereo not drawn)	x	x	-19.4%	27.7	-2.5%	x
CCN(Cc1cnn(C)c1)C(=O)c1ccc(OC2CCN(S(=O)(=O)N(C)C)CC2)cc1	7.3%	u	-11.1%	-68.3*	1.1%	u
NC(N)=N/N=C/c1cccc(Cl)c1Cl	3.0%	-4.1%	u	-101.5*	u	13.4%
O=C(Cn1c(=O)c2cccn2c2ccc(F)cc21)N1CCN(c2ccccc2F)CC1	x	x	-18.8%	x	-20.1%	x
O=C(NCCN1CCCC1)c1ccc2c(c1)N(Cc1ccc(F)cc1)C(=O)c1ccccc1S2=O (stereo not drawn)	-20.5%	-8.8%	u	-24.0	u	u
O=C(OCc1ccc(O)cc1)c1c(-c2ccsc2)oc2ccc(N3CCOCC3)cc12	39.6%	-0.5%	18.4µM*	-12.5	13µM*	u
O=C(Cc1cccs1)NCc1cc(Cl)cc(Cl)c1	3.9%	8.2%	-1.8%	u	-5.1%	u
Cc1ccc(CN2C(=O)C(O)(c3c(C)[nH]c4ccccc34)c3ccccc32)cc1 (stereo not drawn)	x	x	6.51µM*	x	4.61µM*	x
O=C(c1ccc(N2CCCC2)c([N+](=O)[O-])c1)N1CCc2ccccc2C1	x	x	16.4µM*	u	29.1µM*	21.6%
O=C(Nc1cccc(S(=O)(=O)N2CCCCC2)c1)c1ccc(Cl)nc1	x	x	20.6µM*	21.7	14.6µM*	20.6µM*
C[C@H]1COc2c(N3CCN(C)CC3)c(F)cc3c(=O)c(C(=O)O)cn1c23	3.2%	-2.4%	u	-9.3	9.2µM*	x
SMILES	RORg inh	VP16 counter	TDP1 cell CPT	IL-1B inflam inh	DT40 TDP1 no CPT	ELG1 repair inh
O=C(CCNc1ccc(Cl)c(C(F)(F)F)c1)c1ccco1	u	u	7.31µM*	-4.9	9.2µM*	2.0%
CNc1ncnc2c1ncn2[C@@H]1O[C@H](CO)[C@@H](O)[C@H]1O	x	x	u	54.6	-22.6%	u
Nc1cc(Cl)ccc1Nc1ccncc1	20.9%	-10.1%	-2.9%	-4.0	5.5%	-8.4%
CCOC(=O)[C@H]1[C@H]2COc3cc(OC)ccc3[C@@H]2N2C(=O)c3cc(F)ccc3NC(=O)[C@@]12C	x	x	u	8.0	u	4.1%
N/C(=N\NS(=O)(=O)c1ccccc1Cl)c1ccccn1	x	x	-22.1%	20.5	-12.8%	x
Cc1c(C(=O)N(Cc2nnc(-c3ccccc3Cl)o2)C2CC2)oc2ccccc12	x	x	16.4µM*	21.3	u	-4.2%
COc1cc(NS(=O)(=O)c2ccc(C)cc2)c2c(c1N)C(=O)c1ccccc1C2=O	x	x	-7.1%	-14.7	-13.7%	x
COc1ccccc1C(=O)C(=O)c1ccccc1OC	x	x	-7.6%	8.4	u	x
O=C(Nc1nc(-c2ccccn2)cs1)Nc1ccc(F)cc1F	3.55µM*	u	4.61µM*	-83.5*	2.91µM*	u
CN(C)c1ccc(-c2ccnc3c2CC(C)(C(=O)Nc2cccc(OC(F)(F)F)c2)O3)cc1 (stereo not drawn)	x	x	-19.2%	18.4	-20.0%	x
Cc1ccc(C(=O)Nc2ccccc2)cc1S(=O)(=O)Nc1ccccc1	x	x	-12.2%	x	-13.9%	x
CC(C)CCNC(=O)c1ccc2c(c1)N(Cc1ccccc1F)C(=O)c1ccccc1S2=O (stereo not drawn)	x	x	u	x	20.6µM*	x
COc1ccc(/C=N\NC(=O)COc2ccccc2Cl)cc1Cn1nc(C)cc1C	u	u	u	-2.3	23.1µM*	-0.6%
CCN1CCN(c2ccc(S(=O)(=O)N3CCCCC3)cc2NC(=O)c2cccc(F)c2)CC1	x	x	-1.0%	-15.0	-26.3%	-3.4%
CC(=O)NC(=S)Nc1ccc(NC(=S)NC(=O)/C=C/c2ccco2)cc1	u	-16.0%	-16.2%	62.0	u	-2.6%
Cc1cccc(-c2cccc(-c3cc(=O)oc4cc5c(cc34)OCO5)c2)c1	14.9%	-7.6%	x	x	x	x
C[C@H](CO)N1C[C@H](C)[C@@H](CN(C)S(=O)(=O)c2ccccc2)Oc2ccc(NS(=O)(=O)c3cn(C)cn3)cc2C1=O	x	x	-1.6%	12.7	1.4%	-2.5%
COc1ccc(N2CCN(C(=O)c3cnc(SC)nc3C)CC2)cc1	x	x	-0.3%	x	-13.0%	x

Screening results (PubChem BioAssay)
